# For part of these data: Entries with a potency or affinity are not part of this list.
# Legend:
# Parameters in all cases: scale not given: direction of the effect not stated beside the values
# [1] = molecular target: Protein translocase subunit SecA (Escherichia coli (strain K12)) (UniProt P10408); assay: Assay to Identify E. coli SecA ATPase Inhibitors; assay type: functional; settings: 30 µM
# [2] = molecular target: T1, Ubiquitin-activating enzyme e1, putative (Leishmania donovani (strain BPK282A1)) (UniProt E9BSI1); assay: Leishmania donovani Ubiquitin Activating Enzyme (LdE1); assay type: functional; settings: 30 µM
# T1 sequence (whole entry): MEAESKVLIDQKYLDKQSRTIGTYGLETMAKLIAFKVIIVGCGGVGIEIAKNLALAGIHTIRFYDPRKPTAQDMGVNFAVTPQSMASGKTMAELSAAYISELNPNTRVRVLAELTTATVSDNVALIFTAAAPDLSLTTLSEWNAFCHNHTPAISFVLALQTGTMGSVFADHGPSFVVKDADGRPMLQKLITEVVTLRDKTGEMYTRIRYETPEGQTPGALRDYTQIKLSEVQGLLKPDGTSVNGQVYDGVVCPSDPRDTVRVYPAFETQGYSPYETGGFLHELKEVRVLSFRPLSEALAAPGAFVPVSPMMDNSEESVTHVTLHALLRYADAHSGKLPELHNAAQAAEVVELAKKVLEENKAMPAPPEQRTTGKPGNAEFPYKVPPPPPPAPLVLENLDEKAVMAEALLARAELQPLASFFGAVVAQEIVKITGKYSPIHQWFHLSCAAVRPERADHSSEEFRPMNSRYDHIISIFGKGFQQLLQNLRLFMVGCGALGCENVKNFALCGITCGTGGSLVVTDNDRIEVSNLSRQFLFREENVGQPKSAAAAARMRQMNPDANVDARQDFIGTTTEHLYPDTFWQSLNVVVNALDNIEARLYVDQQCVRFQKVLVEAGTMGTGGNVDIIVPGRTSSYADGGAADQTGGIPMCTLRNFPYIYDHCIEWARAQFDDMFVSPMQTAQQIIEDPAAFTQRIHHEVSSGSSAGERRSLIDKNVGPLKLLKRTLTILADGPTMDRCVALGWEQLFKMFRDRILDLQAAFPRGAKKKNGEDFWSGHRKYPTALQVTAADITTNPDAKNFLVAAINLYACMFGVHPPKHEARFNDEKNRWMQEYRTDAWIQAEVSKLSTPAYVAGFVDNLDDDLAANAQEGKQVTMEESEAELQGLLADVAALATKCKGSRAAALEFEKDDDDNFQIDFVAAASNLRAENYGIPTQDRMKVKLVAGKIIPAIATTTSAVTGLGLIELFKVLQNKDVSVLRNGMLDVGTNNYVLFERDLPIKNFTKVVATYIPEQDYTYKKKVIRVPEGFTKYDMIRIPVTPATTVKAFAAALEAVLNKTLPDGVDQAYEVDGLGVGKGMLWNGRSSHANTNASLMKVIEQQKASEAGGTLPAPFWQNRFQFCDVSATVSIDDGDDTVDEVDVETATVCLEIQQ
# [3] = molecular target: AMP-activated protein kinase, AMPK (Homo sapiens) (UniProt P54646+O43741+P54619+Q9UGJ0+Q9Y478+Q13131+Q9UGI9); assay: AMP-dependent Kinase enzyme assay. An in vitro enzyme assay that detects ADP turnover that is directly proportional to AMPK activity. This uses naive AMPK that is activated during the assay with MK-8722; assay type: functional; settings: 30 µM
# [4] = molecular target: Sialic acid-binding Ig-like lectin 9 (Homo sapiens) (UniProt Q9Y336); assay: Hs-Siglec9 ALPHAscreen SOP 20170721; settings: 10 µM
# Trypanosoma cruzi = assay: Trypanosoma cruzi phosphomannomutase and mannose-1-phosphate guanylyltransferase assay; assay type: functional; settings: 10 µM
# [5] = molecular target: T2, Arginase-2, mitochondrial (Homo sapiens) (UniProt P78540); assay: in vitro enzyme assay to detect the production of urea directly proportional to the activity of Arginase II; assay type: functional; settings: 33.3 µM; further: in the data most compounds retested in dose-response had high values
# T2 sequence (whole entry): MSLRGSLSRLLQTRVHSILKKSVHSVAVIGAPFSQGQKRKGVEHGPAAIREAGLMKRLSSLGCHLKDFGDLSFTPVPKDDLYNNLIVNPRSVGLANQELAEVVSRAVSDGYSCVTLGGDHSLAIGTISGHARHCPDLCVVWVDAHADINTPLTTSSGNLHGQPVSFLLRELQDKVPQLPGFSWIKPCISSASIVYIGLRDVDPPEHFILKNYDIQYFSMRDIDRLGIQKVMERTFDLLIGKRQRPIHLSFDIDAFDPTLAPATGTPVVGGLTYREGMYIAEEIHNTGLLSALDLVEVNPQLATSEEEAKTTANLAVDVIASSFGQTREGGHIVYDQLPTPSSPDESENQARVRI
# [6] = molecular target: T3, Proteasome subunit beta (Trypanosoma cruzi) (UniProt O96673); assay: Trypanosoma cruzi proteasome chymotrypsin-like activity (TcProtChymo) assay.; further: in the data most compounds retested in dose-response had high values; assay type: functional; settings: 9.37 µM
# T3 sequence (whole entry): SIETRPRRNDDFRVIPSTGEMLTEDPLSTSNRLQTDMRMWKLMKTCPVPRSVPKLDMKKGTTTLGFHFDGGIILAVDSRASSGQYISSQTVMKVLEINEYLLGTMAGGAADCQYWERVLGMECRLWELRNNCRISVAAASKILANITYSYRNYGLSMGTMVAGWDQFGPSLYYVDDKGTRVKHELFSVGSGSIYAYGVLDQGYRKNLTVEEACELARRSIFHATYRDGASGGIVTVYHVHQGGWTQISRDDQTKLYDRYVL
# Homo sapiens = species: Homo sapiens; assay: To identify inhibition of the IFN signalling (Jak-Stat) pathway via expression of an eGFP reporter gene under the control of an IFN-stimulated response element (ISRE) containing MxA promoter.; assay type: functional; settings: 30 µM
# [7] = molecular target: T4, Tyrosyl-tRNA synthetase, putative (Trypanosoma cruzi (strain CL Brener)) (UniProt Q4DSP6); assay: Trypanosoma cruzi tyrosyl tRNA synthetase (TcYRS) _High Tyrosine SOP; assay type: functional; settings: 30 µM; further: in the data most compounds retested in dose-response had high values
# T4 sequence (whole entry): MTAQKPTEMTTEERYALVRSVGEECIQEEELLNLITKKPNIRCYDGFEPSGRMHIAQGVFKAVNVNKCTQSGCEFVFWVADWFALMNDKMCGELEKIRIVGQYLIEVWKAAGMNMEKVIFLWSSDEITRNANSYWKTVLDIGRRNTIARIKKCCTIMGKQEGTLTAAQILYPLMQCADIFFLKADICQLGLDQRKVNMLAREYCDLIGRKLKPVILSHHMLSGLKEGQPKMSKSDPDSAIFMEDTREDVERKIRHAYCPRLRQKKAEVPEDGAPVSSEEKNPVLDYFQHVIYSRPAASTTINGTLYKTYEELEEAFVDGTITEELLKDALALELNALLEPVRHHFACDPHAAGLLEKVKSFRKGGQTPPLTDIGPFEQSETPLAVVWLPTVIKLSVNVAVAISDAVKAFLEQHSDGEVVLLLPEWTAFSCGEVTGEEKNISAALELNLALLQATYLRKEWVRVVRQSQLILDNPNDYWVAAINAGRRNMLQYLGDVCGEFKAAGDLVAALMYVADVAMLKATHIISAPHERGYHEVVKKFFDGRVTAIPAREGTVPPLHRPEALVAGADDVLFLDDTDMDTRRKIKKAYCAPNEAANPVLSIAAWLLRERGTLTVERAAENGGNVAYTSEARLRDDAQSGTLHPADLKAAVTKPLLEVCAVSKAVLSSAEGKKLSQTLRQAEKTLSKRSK
# [8] = molecular target: T4, Tyrosyl-tRNA synthetase, putative (Trypanosoma cruzi (strain CL Brener)); assay: Trypanosoma cruzi tyrosyl tRNA synthetase (TcYRS) SOP; assay type: functional; settings: 30 µM
# [9] = molecular target: Chromo domain-containing protein 1 (Saccharomyces cerevisiae (strain ATCC 204508 / S288c) (Baker's yeast)) (UniProt P32657); assay: ScCHD-1 Enzyme Inhibition Assay; assay type: functional; settings: 30 µM; further: in the data most compounds retested in dose-response had high values
# Sequence of Chromo domain-containing protein 1 (Saccharomyces cerevisiae (strain ATCC 204508 / S288c) (Baker's yeast)) (P32657 whole entry, the tested form may be a part): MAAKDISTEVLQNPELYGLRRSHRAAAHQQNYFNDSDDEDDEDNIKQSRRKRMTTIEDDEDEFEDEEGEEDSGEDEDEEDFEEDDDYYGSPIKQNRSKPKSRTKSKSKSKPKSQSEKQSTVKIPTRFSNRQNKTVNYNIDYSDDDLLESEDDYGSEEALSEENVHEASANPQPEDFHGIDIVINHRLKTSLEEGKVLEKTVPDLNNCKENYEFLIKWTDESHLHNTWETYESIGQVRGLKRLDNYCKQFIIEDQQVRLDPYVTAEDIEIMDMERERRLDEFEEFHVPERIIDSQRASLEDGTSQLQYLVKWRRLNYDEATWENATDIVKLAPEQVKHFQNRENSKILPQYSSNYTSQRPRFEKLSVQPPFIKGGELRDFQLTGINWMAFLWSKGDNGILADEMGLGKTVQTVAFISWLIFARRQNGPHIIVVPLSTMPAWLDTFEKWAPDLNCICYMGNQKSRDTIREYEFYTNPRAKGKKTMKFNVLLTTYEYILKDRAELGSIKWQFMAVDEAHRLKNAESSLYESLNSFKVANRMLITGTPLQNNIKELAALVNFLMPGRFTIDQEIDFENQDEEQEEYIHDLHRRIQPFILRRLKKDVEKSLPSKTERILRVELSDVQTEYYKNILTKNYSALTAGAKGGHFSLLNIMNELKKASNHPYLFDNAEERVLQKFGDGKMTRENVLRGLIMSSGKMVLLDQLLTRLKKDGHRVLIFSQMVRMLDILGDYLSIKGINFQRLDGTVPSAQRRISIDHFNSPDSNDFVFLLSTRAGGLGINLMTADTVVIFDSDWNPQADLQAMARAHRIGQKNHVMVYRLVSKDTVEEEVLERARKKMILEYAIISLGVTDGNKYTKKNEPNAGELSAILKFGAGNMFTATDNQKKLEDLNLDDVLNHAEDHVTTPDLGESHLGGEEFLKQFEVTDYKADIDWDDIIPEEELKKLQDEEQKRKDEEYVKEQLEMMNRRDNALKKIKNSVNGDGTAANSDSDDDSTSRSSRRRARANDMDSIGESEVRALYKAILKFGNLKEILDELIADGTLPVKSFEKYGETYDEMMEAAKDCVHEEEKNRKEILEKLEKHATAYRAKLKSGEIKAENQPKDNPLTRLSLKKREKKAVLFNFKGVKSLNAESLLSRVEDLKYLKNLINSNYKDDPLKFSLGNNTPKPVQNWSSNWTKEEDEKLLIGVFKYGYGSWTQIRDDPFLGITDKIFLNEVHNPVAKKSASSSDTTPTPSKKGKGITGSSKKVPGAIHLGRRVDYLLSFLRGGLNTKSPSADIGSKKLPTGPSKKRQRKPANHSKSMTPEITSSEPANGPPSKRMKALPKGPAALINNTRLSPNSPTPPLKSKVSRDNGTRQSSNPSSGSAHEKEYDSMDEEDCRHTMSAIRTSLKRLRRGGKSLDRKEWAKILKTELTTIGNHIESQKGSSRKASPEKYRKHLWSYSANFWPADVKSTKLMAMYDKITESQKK
# Sequence of Sialic acid-binding Ig-like lectin 9 (Homo sapiens) (Q9Y336 whole entry): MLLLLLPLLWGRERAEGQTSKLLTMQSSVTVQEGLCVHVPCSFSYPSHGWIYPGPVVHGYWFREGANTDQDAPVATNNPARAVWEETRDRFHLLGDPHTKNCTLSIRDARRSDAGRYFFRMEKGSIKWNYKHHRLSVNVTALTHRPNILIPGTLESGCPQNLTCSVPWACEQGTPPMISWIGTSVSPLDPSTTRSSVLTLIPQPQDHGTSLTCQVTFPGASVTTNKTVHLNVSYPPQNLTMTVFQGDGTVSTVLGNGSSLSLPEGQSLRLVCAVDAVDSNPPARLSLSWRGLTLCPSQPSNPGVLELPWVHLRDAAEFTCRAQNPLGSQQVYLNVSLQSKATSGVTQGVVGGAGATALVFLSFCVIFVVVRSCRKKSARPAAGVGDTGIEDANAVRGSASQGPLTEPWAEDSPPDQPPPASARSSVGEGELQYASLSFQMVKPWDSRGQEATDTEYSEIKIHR
# Sequence of Protein translocase subunit SecA (Escherichia coli (strain K12)) (P10408 whole entry): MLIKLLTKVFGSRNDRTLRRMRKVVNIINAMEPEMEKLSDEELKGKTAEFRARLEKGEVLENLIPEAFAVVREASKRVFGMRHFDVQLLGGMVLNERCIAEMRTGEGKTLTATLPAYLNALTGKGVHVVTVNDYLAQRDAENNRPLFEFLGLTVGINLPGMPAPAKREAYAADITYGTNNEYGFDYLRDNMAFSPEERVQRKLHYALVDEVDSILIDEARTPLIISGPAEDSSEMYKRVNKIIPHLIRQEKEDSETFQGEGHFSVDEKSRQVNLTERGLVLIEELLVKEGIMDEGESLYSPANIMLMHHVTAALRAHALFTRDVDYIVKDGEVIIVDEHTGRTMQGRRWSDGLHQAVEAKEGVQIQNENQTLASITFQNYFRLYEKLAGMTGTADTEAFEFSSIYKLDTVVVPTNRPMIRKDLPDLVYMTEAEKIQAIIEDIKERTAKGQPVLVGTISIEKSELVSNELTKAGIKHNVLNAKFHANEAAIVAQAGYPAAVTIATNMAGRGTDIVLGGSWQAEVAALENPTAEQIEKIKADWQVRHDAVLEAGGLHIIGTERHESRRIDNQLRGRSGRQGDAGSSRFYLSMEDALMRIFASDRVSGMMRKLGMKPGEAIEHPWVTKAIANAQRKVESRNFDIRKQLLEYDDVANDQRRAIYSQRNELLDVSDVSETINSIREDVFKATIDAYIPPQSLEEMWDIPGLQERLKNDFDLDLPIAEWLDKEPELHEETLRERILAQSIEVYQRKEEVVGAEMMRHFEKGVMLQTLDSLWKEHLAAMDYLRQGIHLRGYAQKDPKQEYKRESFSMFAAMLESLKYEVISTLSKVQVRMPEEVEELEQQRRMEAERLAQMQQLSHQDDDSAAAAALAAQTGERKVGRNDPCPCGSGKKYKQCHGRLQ
SMILES,Percent Effect [1] [%],Percent Effect [2] [%],Percent Effect [3] [%],Percent Effect [4] [%],Percent Effect (Trypanosoma cruzi) [%],Percent Effect [5] [%],Percent Effect [6] [%],Percent Effect (Homo sapiens) [%],Percent Effect [7] [%],Percent Effect [8] [%],Percent Effect [9] [%]
CCOc1ccnc(N2CCN(C(=O)c3cn[nH]c3CC)CC2)n1,-3.25,15.2,-3.34,7.76,0.472,-0.38,-1.23,18.9,7.39,24.1,-4.33
CSc1ccccc1CN1CCCn2nc(CNC(=O)N(C)C)cc2C1,-2.86,8.22,-6.48,20.7,3.13,4.09,6.92,9.78,4.3,12.5,97.4
COc1ccccc1OCc1cc(C(=O)N2CC(O)C2)n[nH]1,-4.46,4.17,141,-2.11,-0.875,3.09,6.49,1.4,4.21,10.3,-1.24
Cc1ccc(-c2nc(CN3CCc4nn(C)c(=O)cc4C3)co2)cc1,-3.32,35.1,-173,1.71,-2.74,1.2,17.1,11.3,3.45,13.6,-6.66
CCCS(=O)(=O)N1CCC2(CN(c3cnn(C)c3)C(=O)CN2C)C1 (stereo unspecified),1.02,10.8,5.11,-11.2,-4.69,0.833,20.4,6.16,6.93,8.54,1.55
O=C(O)c1ccc(S(=O)(=O)Nc2ccc(Cl)c(F)c2)c(F)c1,-2.14,-2.7,-7.96,15.3,1.04,1.6,-1.08,8.28,-13.3,-18.5,-4.26
Cc1ccnc(OCC(=O)N2CCC(C(N)=O)CC2)n1,-3.87,21.9,0.564,12.6,1.37,5,11.4,7.23,6.45,15,-7.43
Cc1ccc(-c2nc(CN3CCN(S(=O)(=O)N(C)C)CC3)cs2)o1,1.85,3.8,3.49,-3.53,-3.79,1.94,20.9,43.8,8.33,12.7,-19.4
O=C(NCC1CC1)N1CCN(Cc2ccc3c(c2)OCCO3)CC1,-2.95,5.26,1.09,12.6,3.08,1.08,4.99,20,3.45,13.6,0.382
CCN(CC1CCCO1)C(=O)Nc1cc(C(=O)OC)ccc1F (stereo unspecified),-2.67,7.59,1.58,13.4,-1.98,1.9,2.21,0.11,3.45,8.86,-8.28
CCOc1ccccc1C1CCCN1 (stereo unspecified),-5.25,7.89,2.38,-2.36,1.27,-7.1,15.4,-5.78,-1.06,2.6,-7.12
CCn1ccnc1CN1CCCN(C(=O)c2sccc2C#N)CC1,-2.7,-2.53,1.18,1.09,0.472,1.52,-4.01,-12.1,6.4,8.86,0.721
CCc1ncncc1C(=O)N1CCCN(Cc2ccc(C)cc2)CC1,-6.16,2.63,1.25,-3.26,-6.44,-0.36,0.592,6.25,-2.46,-13.6,6.06
O=C(NCCc1ccc(Cl)s1)NCc1nnc2n1CCC2,-5.75,18.4,-1.91,-9.75,-6.07,-3.96,15.5,4.94,4.43,11.1,-7.66
COC[C@H]1CCC[C@]12CN(CCc1ccccc1)CCO2,0.0327,12,1.6,2.89,-5.5,-8.28,19.8,4.65,1.06,2.56,-6.74
CC(C(=O)NCCCN1CCCCCC1=O)n1cncn1 (stereo unspecified),-2.32,21.1,-0.014,-11.5,-1.4,-5.04,8.04,2.75,5.42,13.6,-7.45
COc1cccc(CNC(=O)N2CCN(Cc3cc(C)on3)CC2)c1,-1.41,15.2,-1.11,-7.32,-6.33,0.38,1.39,25.8,5.42,11.4,-5.16
Cc1ccccc1CN1CCN(Cc2nccn2C)CC1,-3.45,5.41,-4.75,4.96,-3.3,-1.6,0.36,16.1,3.45,3.7,-1.25
Cc1ccsc1C(=O)NCCCn1nc2ccccn2c1=O,-1.75,16.2,-0.37,-0.759,-3.99,1.66,9.52,20.9,5.94,18.3,-8.98
N#Cc1cccc(CS(=O)(=O)NCC(O)Cc2ccccc2)c1 (stereo unspecified),-4.15,-2.67,0.717,0.263,0.682,-3.12,1.4,6.52,0.546,3.7,1.24
CCn1ccnc1CN1CCN(CCOc2cccc(C#N)c2)CC1,-4.35,21.1,-6.98,-4.93,5.64,-0.383,11.9,4.93,8.33,19.5,-13
